Over roughly 24,000 sequences, “enrichment r” has its median near 0.99; the highest 2% begin near 3.7. Shown is part of a subset that was picked to be rich in the highest values.

Sequences and labels used below:
B1: chr4:144460044:144460045:+_ENSG00000153147_ENST00000283131|hu_mus|hu_hu_hu_mus_False|18_68 (ssRNA)
RNA: GGGAGUUCUACAGUCCGACGAUCACGGUCCAUAGCCUGAAGAUCAACUUGCGGAUUCCAAUCUGAGUCAUACAAAAUGACUACAUCAGCAGUUGCAAGAUUGAUGCCCAGACCACCAGCACGCGUGCUUAGCAUAAAUACAAACAACAGAGGAUUGAGCAUCA
B2: 47062174_47062422_1437_CDS_ENSG00000130985_ENST00000335972|human|control|control (ssRNA)
RNA: GGGAGUUCUACAGUCCGACGAUCGACCUCUUUGUCCUCAGGGAGACACUCAAGGGCAUCAAAGUAUAGCCACUGCAUGAUGGGCAUGAACUUCCCGGAGCAGGCCUUCAUGACUUCCUGGGCAGCCAGGCCCCCAAUGAAGGCCAACAGAGGAUUGAGCAUCA
B3: chr6:30691630:30691631:+_ENSG00000196230_ENST00000327892|hu_hu|FALSE|FALSE (ssRNA)
RNA: GGGAGUUCUACAGUCCGACGAUCAGCUCGAUACUGCUGGCUUCCACGGCUGGUGAGAGGGGCAAAGCCAGGCAUAAAGAAAUGGAGACGUGGGAAGGGGACCAUGUUGACUGCCAACUUGCGGAGGUCAGCAUUGAGCUGGCCCAACAGAGGAUUGAGCAUCA
B4: 98346538_98346658_211_5pUTR_ENSG00000077147_ENST00000371142|human|control|control (ssRNA)
RNA: GGGAGUUCUACAGUCCGACGAUCCAGCCACAGCGCGGCGGCCGCCGCCACGCCAAGAGCGCCAGGCAGCGGCCUCAUCCUCCGCGCCCCUCCGGCCCGGAGCCGGCUCACCGACUCCUCCUCCCGCCGCCGCCUCCUCCGCCGCAACAGAGGAUUGAGCAUCA
B5: chr6:35489678:35489679:-_ENSMUSG00000029840_ENSMUST00000031866|mus_hu|FALSE|FALSE (ssRNA)
RNA: GGGAGUUCUACAGUCCGACGAUCAGAAGAUGAGGAGGCGGUGGCAGCAGCAAGCGGAUGCCGCCGGGCGAGAGGGAGGCAGGGCCGCGCGAAGCCGGAGAGGAGAAGAAGAGAAGGAGGGUUAGGCUGCCAGGCGGGCGAGGCCAACAGAGGAUUGAGCAUCA
B6: 44991723_44991843_1432_CDS_ENSMUSG00000038518_ENSMUST00000173246|mouse|control|control (ssRNA)
RNA: GGGAGUUCUACAGUCCGACGAUCCUGAGCAGACCGAUGCGAAGGGGGAGGUUGGUGGUUGGCAGCAAGUCCCUUGGCAGAGGAAGCCGCAGCCGAGGCGGCCGUGGGCUGAGCCCCUGAAGCCUGUUCUCUCCGGCUGUCUGCCAACAGAGGAUUGAGCAUCA
B7: 91300164_91300284_179_3pUTR_ENSMUSG00000038459_ENSMUST00000117085|mouse|control|control (ssRNA)
RNA: GGGAGUUCUACAGUCCGACGAUCCCGCCGGGGCGGGCGCGGGGGUCGCCGCGGGAGCGGGCGCGCGCUGCUCGGGCGCCAGCACCGUGUAGGUGGGUUCGGGCGGCAGGAAGGCCAGCUUGGCGGCGAUGCGGCUCGGACAAGCAACAGAGGAUUGAGCAUCA
B8: chr2:180329438:180329439:+_ENSMUSG00000049401_ENSMUST00000029087|mus_hu|FALSE|FALSE (ssRNA)
RNA: GGGAGUUCUACAGUCCGACGAUCCUCUGAGGCACUCUGAGGGCCUGGCUCUGUGGGCGGCUGCUCCCGCCGGCUCAGCUCCAGCUUCCUCUUCUUGCUCUCUUUGGGGCUUAAGGGCUCCGGCCUAUCUUCCCCGUGGCCCCCCAACAGAGGAUUGAGCAUCA
B9: 62352434_62352554_269_CDS_ENSMUSG00000018509_ENSMUST00000018653|mouse|control|control (ssRNA)
RNA: GGGAGUUCUACAGUCCGACGAUCCUGCUCCCCCAGGUCGAGCGCCGACACCGAGGCGGCGGGGGUGACCGCCGGCGGUGGCUCCUCGGCGGCCGCCUCCUGGGCCCGCGGCGGUGGCUUGGGCCGCGGCUUUGCCGACGGCUGCAACAGAGGAUUGAGCAUCA
B10: chr7:133967480:133967481:+_ENSMUSG00000058966_ENSMUST00000079423|mus_mus|FALSE|FALSE (ssRNA)
RNA: GGGAGUUCUACAGUCCGACGAUCAGGGAGUUGGAGGUGAAGAAGGGAUUGCCAAGCCAGAAAGGGAGAGAGAAAGAGGGAGGGGGAGGCACAAAGGGGCCAGGGCGGGGACAGGAUGGGACAAGAGGACCAGUUCAGGGCAAGCAACAGAGGAUUGAGCAUCA
B11: 126416003_126416123_291_3pUTR_ENSMUSG00000078429_ENSMUST00000105256|mouse|control|control (ssRNA)
RNA: GGGAGUUCUACAGUCCGACGAUCAGGCGGCCUGCACAGAGGGCGGGCGGGCCAGGCGGCGGCUUCCCCGGUGCCCCCAGCCCCGAUCCCCCGGUGGCAGCUCCGGGCUCCUCAGUUUGGGUCCAACAUGGAGAAUCCGGAGCGCAACAGAGGAUUGAGCAUCA
B12: 132387670_132387790_77_5pUTR_ENSG00000170606_ENST00000304858|human|control|control (ssRNA)
RNA: GGGAGUUCUACAGUCCGACGAUCGGUACUGCAACCGAGAGCGCUGCUCAGGCCGGCUCCGGCUCAGUGGCCGCAGAGGAGGCGCCGGUAGCGGGGGCGGAGAAGAUCUCGAAAGAUCUCGUUGCGACGAGAGCGGAGCCGCAGCAACAGAGGAUUGAGCAUCA
B13: 86322860_86322980_198_3pUTR_ENSG00000135018_ENST00000376395|human|control|control (ssRNA)
RNA: GGGAGUUCUACAGUCCGACGAUCCUUCCUCCUCCCUGCCCCUUCCCCCACGUCCCUUCGCCGGCGCCGCGCGGAGCACGCCGGGUAACGCGCCUGGCGGCGUCGCCGAGUCAUCCCCGGCUGGCGCGACUUUGAGCUCAGCCUCAACAGAGGAUUGAGCAUCA
B14: chr9:123912698:123912699:+_ENSG00000119397_ENST00000373850|hu_hu|FALSE|FALSE (ssRNA)
RNA: GGGAGUUCUACAGUCCGACGAUCAUGGUGUUCAGGGACGUUGCAAUGCAGCACACCCAUAGGGAUGAAGGGGAUGGAGAAGUUGGGGGGUGGAGGCCCAUACACCAUGGGGGCCCCAGCAGGAGGUGGGCCAUAAACAACAGUCAACAGAGGAUUGAGCAUCA

This experiment addresses T1, UNK ZnF1-3 (human, UniProt Q9C0B0 31-174).
T1 sequence: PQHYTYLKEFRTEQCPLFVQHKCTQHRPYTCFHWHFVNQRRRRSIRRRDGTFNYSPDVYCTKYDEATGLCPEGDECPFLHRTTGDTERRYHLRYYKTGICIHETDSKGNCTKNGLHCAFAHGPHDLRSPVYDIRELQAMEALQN
Description: nsRBNS (natural sequence RNA bind-n-seq); RBNS binding buffer (assumed for nsRBNS): 25 mM Tris pH 7.5, 150 mM KCl, 3 mM MgCl2, 0.01% Triton X-100, 500 ug/ml BSA, 20 U/ml SUPERase-In, 4 C; UNK is unkempt and MSI1 is Musashi-1; names of the RNAs are library labels; protein concentration not given here; high values mean tight binding.
On to B1, for which the binding signal was found to be 1.01 enrichment R.

As for B2, the binding signal was 1.06 enrichment R.

With B3, the binding signal came to 1.75 enrichment R.

On to B4, for which the binding signal amounted to 5.42 enrichment R.

B5 showed a binding signal of 3.69 enrichment R.

B6: the binding signal amounted to 1.39 enrichment R.

B7 came in with a binding signal of 0.777 enrichment R.

The molecule B8 returned a binding signal of 0.81 enrichment R.

For the molecule B9, the binding signal was 4.47 enrichment R.

B10: the binding signal was 5.53 enrichment R.

With B11, the binding signal was determined as 2.26 enrichment R.

In the case of B12, the binding signal worked out at 1.09 enrichment R.

Take B13: the binding signal was determined as 0.759 enrichment R.

Molecule B14 had a binding signal of 1.48 enrichment R.

The values above are taken from PMC12136788.
